{
  "source": "PubChem BioAssay (EPA / NIEHS)",
  "note": "The source made the active and inactive calls. How the source made its calls: active means hit-call score of the fitted dose curve at least 0.9, where 1 is the maximum; inactive means score below 0.9.",
  "data": [
    {"test_system": "not listed separately", "assay": "ATG_CRE_CIS: Attagene CIS-FACTORIAL HepG2 Assay for human cAMP Responsive Element (CRE) binding protein 3 (AID 2282926)", "settings": "HepG2 CRE cis-reporter, Attagene multiplexed mRNA; actives raise or lower the signal", "summary_of_the_method": "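Endogenous transcription factor activity read via CRE-regulated reporter transcripts in transfected HepG2 cells. After 24 h exposure, RNA was reverse-transcribed, amplified, fluorescently labelled and sized by capillary electrophoresis; gain or loss fitted against DMSO.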", "values": [
      {"compound": "O=c1n(CC2CO2)c(=O)n(CC2CO2)c(=O)n1CC1CO1", "note": "(stereo not drawn)", "AC50": "44.5 µM (active)"},
      {"compound": "COCCOc1cc2cc(C(=O)NC3CCN(C(C)C)CC3)n(CC(=O)Nc3ccc(Cl)cn3)c2cn1", "AC50": "100 µM (active)"},
      {"compound": "CC(C)=CCC/C(C)=C/CO", "outcome": "inactive"},
      {"compound": "CCOC(=O)CC(CC(=O)OCC)(OC(C)=O)C(=O)OCC", "outcome": "inactive"},
      {"compound": "Cc1ccc(C)c(O)c1", "outcome": "inactive"},
      {"compound": "CCCCCCCCCCCCCCCO", "outcome": "inactive"},
      {"compound": "CC[C@H]1OC(=O)[C@H](C)[C@@H](O[C@H]2C[C@@](C)(OC)[C@@H](O)[C@H](C)O2)[C@H](C)[C@@H](O[C@@H]2O[C@H](C)C[C@H](N(C)C)[C@H]2O)[C@](C)(O)C[C@@H](C)C(=O)[C@H](C)[C@@H](O)[C@]1(C)O", "outcome": "inactive"},
      {"compound": "CC(C)CCO", "outcome": "inactive"},
      {"compound": "CC(C)CCCCCCOC(=O)c1ccc(C(=O)OCCCCCCC(C)C)c(C(=O)OCCCCCCC(C)C)c1", "outcome": "inactive"},
      {"compound": "Cc1c(-c2cccnc2)c2ccccc2n1CCCCC(=O)O", "outcome": "inactive"},
      {"compound": "CCCCC(CC)COC(=O)c1ccc(C(=O)OCC(CC)CCCC)cc1", "note": "(stereo not drawn)", "outcome": "inactive"},
      {"compound": "CCCCCCCCO", "outcome": "inactive"},
      {"compound": "O=C(O)CCN(C1(C(=O)NO)CCCC1)S(=O)(=O)c1ccc(Oc2ccc(F)cc2)cc1", "outcome": "inactive"},
      {"compound": "COc1cccc(-c2ccc(/C=C\\CN3CCCCCC3)cc2Cl)c1", "outcome": "inactive"},
      {"compound": "CC(C)=CCC/C(C)=C\\CO", "outcome": "inactive"}
    ]},
    {"target": "CCAAT/enhancer-binding protein beta (Homo sapiens) (UniProt P17676)", "sequence (P17676 whole entry, looked up)": "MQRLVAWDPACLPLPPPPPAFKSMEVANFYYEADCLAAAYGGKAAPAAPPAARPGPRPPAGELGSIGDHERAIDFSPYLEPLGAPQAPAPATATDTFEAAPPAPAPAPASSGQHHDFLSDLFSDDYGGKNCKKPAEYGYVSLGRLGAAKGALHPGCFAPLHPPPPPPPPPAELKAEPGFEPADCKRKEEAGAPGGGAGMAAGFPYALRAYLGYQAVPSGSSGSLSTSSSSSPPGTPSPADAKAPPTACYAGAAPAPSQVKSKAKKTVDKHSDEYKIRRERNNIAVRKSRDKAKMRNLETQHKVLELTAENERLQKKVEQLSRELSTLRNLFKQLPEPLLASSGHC", "assay": "ATG_C_EBP_CIS: Attagene CIS-FACTORIAL HepG2 Assay for human CCAAT/Enhancer Binding Protein (C/EBP) beta (AID 2282927)", "settings": "HepG2 Attagene cis-factorial transcription factor reporter; actives raise or lower the signal", "summary_of_the_method": "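Endogenous transcription factor activity in human liver HepG2 cells is inferred from induction of a CEBPB-linked reporter mRNA. Exposure lasts 24 h; activity is fitted in both directions relative to DMSO.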", "values": [
      {"compound": "Cc1[nH]cnc1C[C@H]1CCc2c(C)c3ccccc3n2C1=O", "outcome": "inactive"},
      {"compound": "O=P(OC(CCl)CCl)(OC(CCl)CCl)OC(CCl)CCl", "outcome": "inactive"},
      {"compound": "CN(C)c1ccc(Cc2ccc(N(C)C)cc2)cc1", "outcome": "inactive"},
      {"compound": "COC(=O)c1ccccc1O", "outcome": "inactive"},
      {"compound": "O=C1CCC(N2C(=O)c3ccccc3C2=O)C(=O)N1", "note": "(stereo not drawn)", "outcome": "inactive"},
      {"compound": "CC(C)CC(C)(O)C#CC(C)(O)CC(C)C", "note": "(stereo not drawn)", "outcome": "inactive"},
      {"compound": "O=C(OC[C@H]1O[C@@H](OC(=O)c2cc(O)c(O)c(OC(=O)c3cc(O)c(O)c(O)c3)c2)[C@H](OC(=O)c2cc(O)c(O)c(OC(=O)c3cc(O)c(O)c(O)c3)c2)[C@@H](OC(=O)c2cc(O)c(O)c(OC(=O)c3cc(O)c(O)c(O)c3)c2)[C@@H]1OC(=O)c1cc(O)c(O)c(OC(=O)c2cc(O)c(O)c(O)c2)c1)c1cc(O)c(O)c(OC(=O)c2cc(O)c(O)c(O)c2)c1", "outcome": "inactive"},
      {"compound": "Cn1cnc([N+](=O)[O-])c1Sc1ncnc2nc[nH]c12", "outcome": "inactive"},
      {"compound": "O=C(O)CC(O)C(=O)O", "note": "(stereo not drawn)", "outcome": "inactive"},
      {"compound": "CC[C@H](C)C(=O)O[C@H]1C[C@@H](C)C=C2C=C[C@H](C)[C@H](CC[C@@H]3C[C@@H](O)CC(=O)O3)[C@H]21", "outcome": "inactive"},
      {"compound": "COCCOc1cc2cc(C(=O)NC3CCN(C(C)C)CC3)n(CC(=O)Nc3ccc(Cl)cn3)c2cn1", "outcome": "inactive"},
      {"compound": "CC(C)=CCC/C(C)=C/CO", "outcome": "inactive"},
      {"compound": "CCOC(=O)CC(CC(=O)OCC)(OC(C)=O)C(=O)OCC", "outcome": "inactive"},
      {"compound": "Cc1ccc(C)c(O)c1", "outcome": "inactive"},
      {"compound": "CC[C@H]1OC(=O)[C@H](C)[C@@H](O[C@H]2C[C@@](C)(OC)[C@@H](O)[C@H](C)O2)[C@H](C)[C@@H](O[C@@H]2O[C@H](C)C[C@H](N(C)C)[C@H]2O)[C@](C)(O)C[C@@H](C)C(=O)[C@H](C)[C@@H](O)[C@]1(C)O", "outcome": "inactive"},
      {"compound": "CC(C)CCO", "outcome": "inactive"},
      {"compound": "O=C(O)CCN(C1(C(=O)NO)CCCC1)S(=O)(=O)c1ccc(Oc2ccc(F)cc2)cc1", "outcome": "inactive"},
      {"compound": "COc1cccc(-c2ccc(/C=C\\CN3CCCCCC3)cc2Cl)c1", "outcome": "inactive"},
      {"compound": "CC(C)=CCC/C(C)=C\\CO", "outcome": "inactive"}
    ]},
    {"test_system": "not listed separately", "assay": "ATG_CMV_CIS: Attagene CIS-FACTORIAL HepG2 Assay for human CMV (Internal Marker) (AID 2282928);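 further: endpoint acts as a background internal control marker rather than a target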", "settings": "HepG2 CMV promoter reporter, transcription factor profiling; actives raise or lower the signal", "summary_of_the_method": "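Bidirectional fits against DMSO are applied to reporter mRNA, read by RT-PCR with capillary electrophoresis, from HepG2 cells exposed 24 h. The endpoint serves as an internal CMV background marker within the cis-factorial reporter panel.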", "values": [
      {"compound": "Cc1[nH]cnc1C[C@H]1CCc2c(C)c3ccccc3n2C1=O", "outcome": "inactive"},
      {"compound": "CC(C)CCCCCCCOC(=O)CCCCC(=O)OCCCCCCCC(C)C", "outcome": "inactive"},
      {"compound": "O=P(OC(CCl)CCl)(OC(CCl)CCl)OC(CCl)CCl", "AC50": "100 µM (active)"},
      {"compound": "CN(C)c1ccc(Cc2ccc(N(C)C)cc2)cc1", "AC50": "70.4 µM (active)"},
      {"compound": "CC(C)=CCCC(C)=CC=O", "outcome": "inactive"},
      {"compound": "COC(=O)c1ccccc1O", "outcome": "inactive"},
      {"compound": "O=C1CCC(N2C(=O)c3ccccc3C2=O)C(=O)N1", "note": "(stereo not drawn)", "outcome": "inactive"},
      {"compound": "CC(C)CC(C)(O)C#CC(C)(O)CC(C)C", "note": "(stereo not drawn)", "outcome": "inactive"},
      {"compound": "CCC(C)(C)C(=O)O[C@H]1C[C@@H](C)C=C2C=C[C@H](C)[C@H](CC[C@@H]3C[C@@H](O)CC(=O)O3)[C@H]21", "outcome": "inactive"},
      {"compound": "CC(C)(O)c1coc(S(=O)(=O)NC(=O)Nc2c3c(cc4c2CCC4)CCC3)c1", "outcome": "inactive"},
      {"compound": "O=C(OC[C@H]1O[C@@H](OC(=O)c2cc(O)c(O)c(OC(=O)c3cc(O)c(O)c(O)c3)c2)[C@H](OC(=O)c2cc(O)c(O)c(OC(=O)c3cc(O)c(O)c(O)c3)c2)[C@@H](OC(=O)c2cc(O)c(O)c(OC(=O)c3cc(O)c(O)c(O)c3)c2)[C@@H]1OC(=O)c1cc(O)c(O)c(OC(=O)c2cc(O)c(O)c(O)c2)c1)c1cc(O)c(O)c(OC(=O)c2cc(O)c(O)c(O)c2)c1", "outcome": "inactive"},
      {"compound": "Cn1cnc([N+](=O)[O-])c1Sc1ncnc2nc[nH]c12", "AC50": "35.3 µM (active)"},
      {"compound": "O=C(O)CC(O)C(=O)O", "note": "(stereo not drawn)", "outcome": "inactive"},
      {"compound": "CC[C@H](C)C(=O)O[C@H]1C[C@@H](C)C=C2C=C[C@H](C)[C@H](CC[C@@H]3C[C@@H](O)CC(=O)O3)[C@H]21", "outcome": "inactive"},
      {"compound": "O=c1n(CC2CO2)c(=O)n(CC2CO2)c(=O)n1CC1CO1", "note": "(stereo not drawn)", "outcome": "inactive"},
      {"compound": "COCCOc1cc2cc(C(=O)NC3CCN(C(C)C)CC3)n(CC(=O)Nc3ccc(Cl)cn3)c2cn1", "outcome": "inactive"},
      {"compound": "CC(C)=CCC/C(C)=C/CO", "outcome": "inactive"},
      {"compound": "CCOC(=O)CC(CC(=O)OCC)(OC(C)=O)C(=O)OCC", "outcome": "inactive"},
      {"compound": "Cc1ccc(C)c(O)c1", "outcome": "inactive"},
      {"compound": "CCCCCCCCCCCCCCCO", "AC50": "56.6 µM (active)"},
      {"compound": "CC[C@H]1OC(=O)[C@H](C)[C@@H](O[C@H]2C[C@@](C)(OC)[C@@H](O)[C@H](C)O2)[C@H](C)[C@@H](O[C@@H]2O[C@H](C)C[C@H](N(C)C)[C@H]2O)[C@](C)(O)C[C@@H](C)C(=O)[C@H](C)[C@@H](O)[C@]1(C)O", "outcome": "inactive"},
      {"compound": "CC(C)CCO", "outcome": "inactive"},
      {"compound": "CC(C)CCCCCCOC(=O)c1ccc(C(=O)OCCCCCCC(C)C)c(C(=O)OCCCCCCC(C)C)c1", "outcome": "inactive"},
      {"compound": "Cc1c(-c2cccnc2)c2ccccc2n1CCCCC(=O)O", "outcome": "inactive"},
      {"compound": "CCCCC(CC)COC(=O)c1ccc(C(=O)OCC(CC)CCCC)cc1", "note": "(stereo not drawn)", "outcome": "inactive"},
      {"compound": "CCCCCCCCO", "outcome": "inactive"},
      {"compound": "O=C(O)CCN(C1(C(=O)NO)CCCC1)S(=O)(=O)c1ccc(Oc2ccc(F)cc2)cc1", "outcome": "inactive"},
      {"compound": "COc1cccc(-c2ccc(/C=C\\CN3CCCCCC3)cc2Cl)c1", "outcome": "inactive"},
      {"compound": "CC(C)=CCC/C(C)=C\\CO", "outcome": "inactive"}
    ]}
  ]
}
